Each structure is given as a SMILES string. Inconclusive results are not listed. Where a call stands in place of a potency, no number is given. The source made the active and inactive calls. Calls follow the shape of the dose curve; as a rule, active = well fitted curve in the direction sought with a large enough effect; inconclusive = small, poorly fitted or top-dose-only effect, or another doubt; inactive = no such curve, though single readings can be large; an effect the other way counts as inactive or inconclusive.

The nature of assay [1]: qHTS assay for measurement of the activity of small molecule inhibitors on Zika virus induced Caspase-3 activity in human iPSC derived neural progenitor cells (hNPCs) (AID 1224857). Also: nearly all actives have a fitted effect of over 65% in size. In short, it runs like this:
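Caspase-3/7 induction by a 6-hour ZIKV infection was quantified with a luminescent Caspase-Glo 3/7 reagent incubated 30 minutes at room temperature. Compounds were preincubated with hNPCs for 1 hour; inhibition was calculated against uninfected and infected control wells.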
In general terms: Quantitative high-throughput screening tests each substance at several concentrations.

Assay [2] is described as follows: qHTS assay for measurement of the activity of small molecule inhibitors on Zika virus induced Caspase-3 activity in human astrocytoma cells (AID 1224859). Summed up:
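In SNB-19 cells plated at 250 cells/well and grown 16-20 h, compounds were applied 1 h before ZIKV (2 FFU/cell). Six hours later caspase-3/7 luminescence was recorded.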

Assay [3] can be described thus: qHTS assay to identify small molecule inhibitors of chordoma cells - UCH-1 (AID 1259355). Also: nearly all actives have a fitted effect of over 55% in size. Also: potency is read from the fitted curve at half-maximal effect; series mostly up to about 46 µM. In short, it runs like this:
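Screening used approved and investigational drugs in 15-point titration against 800 seeded cells per well. A fixed combination of auranofin with camptothecin, doxorubicin, rubitecan and topotecan followed compound addition, and growth was scored by CellTiter-Glo after 48hr.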

The nature of assay [4]: qHTS assay to identify small molecule inhibitors of chordoma cells - UCH-2 (AID 1259356). Also: potency is read from the fitted curve at half-maximal effect.

Regarding `c1cc2c(c(N3CCNCC3)c1)OCCO2`, the Potency entry in assay [1], in assay [3] and in assay [4] was “inactive” in each case. For the same molecule, in assay [2], the outcome was inactive.

For the molecule `CCS(=O)(=O)C(C)(C)S(=O)(=O)CC`, the Potency result in assay [1], in assay [3] and in assay [4] was “inactive” each time. Also, the outcome in assay [2] was inactive.

With `C[C@@H]1CC[C@H]2[C@@H](C)C(=O)O[C@@H]3O[C@@]4(C)CC[C@@H]1[C@]32OO4`, the Potency entry in assay [1], in assay [3] and in assay [4] was “inactive” each time. The molecule was called inactive in assay [2].

In the case of `NC(=O)OCCCc1ccccc1`, the Potency entry in assay [1], in assay [3] and in assay [4] was “inactive” throughout. Also, the result in assay [2] was inactive.

Consider `CC(Cc1ccccc1)NCc1ccccc1Cl` (configuration not stated), for which the Potency result in assay [1], in assay [3] and in assay [4] was “inactive” each time. Besides, in assay [2], the call was inactive.

With `Oc1ccc2[nH]cc(CCCCN3CC=C(c4ccccc4)CC3)c2c1`, the Potency entry in assay [1], in assay [3] and in assay [4] was “inactive” throughout. The result in assay [2] was inactive.

For `O=C(CCCN1CCC(n2c(=O)[nH]c3ccccc32)CC1)c1ccc(F)cc1`, the Potency entry in assay [1], in assay [3] and in assay [4] was “inactive” in each case. Also, in assay [2], the call was inactive.

With `O=C(NC(=O)c1c(F)cccc1F)Nc1cc(Cl)c(OC(F)(F)C(F)C(F)(F)F)cc1Cl` (configuration not stated), the Potency entry in assay [1], in assay [3] and in assay [4] was “inactive” throughout. Further, the molecule was classed as inactive in assay [2].

As to `COP(=S)(OC)Oc1ccc(Sc2ccc(OP(=S)(OC)OC)cc2)cc1`, the Potency result in assay [1], in assay [3] and in assay [4] was “inactive” each time. The molecule was called inactive in assay [2].

Regarding `CC(C)(C)OC(=O)c1ncn2c1[C@@H]1CCCN1C(=O)c1c(Br)cccc1-2`, the Potency result in assay [1], in assay [3] and in assay [4] was “inactive” throughout. Further, the call in assay [2] was inactive.

As to `CNC(=O)NC(O)C(Cl)(Cl)Cl` (configuration not stated), the Potency result in assay [1], in assay [3] and in assay [4] was “inactive” in each case. The molecule was classed as inactive in assay [2].

On to `CC(C)NCC(O)c1ccc(N)c(C#N)c1` (configuration not stated), for which the Potency entry in assay [1], in assay [3] and in assay [4] was “inactive” each time. In addition, the molecule was classed as inactive in assay [2].

On to `CCC1(CC)C(=O)NC(=O)NC1=O`, for which the Potency result in assay [1], in assay [3] and in assay [4] was “inactive” each time. Further, the molecule was called inactive in assay [2].

Regarding `CCNc1nc(Cl)nc(NCC)n1`, the Potency result in assay [1], in assay [3] and in assay [4] was “inactive” in each case. Further, the outcome in assay [2] was inactive.

`N#Cc1nn(-c2c(Cl)cc(C(F)(F)F)cc2Cl)c(N)c1S(=O)C(F)(F)F` (configuration not stated): the Potency result in assay [1], in assay [3] and in assay [4] was “inactive” throughout. Also, in assay [2], the result was inactive.

For `ClCCCN1CCN(c2cccc(Cl)c2)CC1`, the Potency entry in assay [1] was “inactive”. In addition, the molecule was classed as inactive in assay [2].

As for `C=CCOC(Cn1ccnc1)c1ccc(Cl)cc1Cl` (configuration not stated), the Potency result in assay [1], in assay [3] and in assay [4] was “inactive” each time. In assay [2], the molecule was classed as inactive.

Take `Clc1ccc(CSC(Cn2ccnc2)c2ccc(Cl)cc2Cl)cc1` (configuration not stated): the Potency result in assay [1], in assay [3] and in assay [4] was “inactive” throughout. Besides, in assay [2], the result was inactive.

As for `CCC(=O)O[C@H]1CC[C@H]2[C@@H]3CCC4=CC(=O)CC[C@]4(C)[C@H]3CC[C@]12C`, the Potency entry in assay [1], in assay [3] and in assay [4] was “inactive” in each case. Further, the call in assay [2] was inactive.

`C[C@@H]1O[C@@H](O[C@@H]2C=C3CC[C@@H]4[C@H](CC[C@]5(C)[C@@H](c6ccc(=O)oc6)CC[C@]45O)[C@@]3(C)CC2)[C@H](O)[C@H](O)[C@H]1O`: the Potency result in assay [1] was “inactive”. In addition, the molecule was called inactive in assay [2]. Moreover, the Potency was 0.1 µM (active) in assay [3] and 0.0248 µM (active) in assay [4].

As to `COCC(=O)N(c1c(C)cccc1C)C(C)C(=O)OC` (configuration not stated), the Potency result in assay [1], in assay [3] and in assay [4] was “inactive” in each case. The molecule was called inactive in assay [2].

In the case of `C[C@H]1C(=O)O[C@@H]2CCN3CC=C(COC(=O)[C@](C)(O)[C@]1(C)O)[C@H]23`, the Potency result in assay [1], in assay [3] and in assay [4] was “inactive” throughout. In addition, in assay [2], the molecule was classed as inactive.

Regarding `Nc1ccc(N)cc1`, the Potency entry in assay [1], in assay [3] and in assay [4] was “inactive” in each case. Besides, the molecule was called inactive in assay [2].

With `CCN(CC)CCOC(=O)C(C)(c1ccccc1)c1ccccc1`, the Potency result in assay [1], in assay [3] and in assay [4] was “inactive” each time. Also, the molecule was called inactive in assay [2].

With `O=c1n(Cl)c(=O)n(Cl)c(=O)n1Cl`, the Potency result in assay [1], in assay [3] and in assay [4] was “inactive” each time. Further, the molecule was called inactive in assay [2].

Take `CNC(=O)Oc1cccc2ccccc12`: the Potency entry in assay [1], in assay [3] and in assay [4] was “inactive” throughout. In assay [2], the molecule was classed as inactive.

With `CCOC(=O)NC(O)C(Cl)(Cl)Cl` (configuration not stated), the Potency result in assay [1], in assay [3] and in assay [4] was “inactive” each time. In addition, the call in assay [2] was inactive.

For the molecule `CCCC[N+]1(C)[C@@H]2CC(OC(=O)[C@H](CO)c3ccccc3)C[C@H]1[C@@H]1O[C@@H]12` (some centres not stated), the Potency entry in assay [1], in assay [3] and in assay [4] was “inactive” in each case. Also, the molecule was called inactive in assay [2].

For `CN1CCc2cc(Cl)c(O)cc2[C@H]2c3ccccc3CC[C@@H]21`, the Potency entry in assay [1], in assay [3] and in assay [4] was “inactive” throughout. Further, the result in assay [2] was inactive.

In the case of `COc1ccc(CN2CCNCC2)c(OC)c1OC`, the Potency entry in assay [1], in assay [3] and in assay [4] was “inactive” each time. Besides, the outcome in assay [2] was inactive.

With `CCOC(=O)c1cncn1C(C)c1ccccc1` (configuration not stated), the Potency entry in assay [1], in assay [3] and in assay [4] was “inactive” throughout. For the same molecule, the result in assay [2] was inactive.

The values above are taken from PubChem BioAssay (NCATS).
